The whole screen tested about 1,600 compounds, of which about 20 (1%) were called active. The sample holds actives, similar compounds and a random draw of the others, so the mix is not that of the screen. A number with no mark means an inactive call.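 Rule for the calls: active = ratio of uncleaved NAD to its breakdown product ADP-ribose above 4, meaning the enzyme was inhibited; inactive = the rest.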

This assay deals with NAD(+) hydrolase SARM1 (Homo sapiens) (UniProt Q6SZW1). As to the kind of experiment: SARM1 TIR NADase inhibitors by HPLC, primary screen, cell lysate, HPLC readout (AID 1508615).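 Note: substrate NAD at 5 µM with 60 min at 37 °C.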 Conditions: HEK293T SAM-TIR lysate, at 5 µM, active compounds read high.
Sequence of NAD(+) hydrolase SARM1 (Homo sapiens) (Q6SZW1 whole entry, looked up): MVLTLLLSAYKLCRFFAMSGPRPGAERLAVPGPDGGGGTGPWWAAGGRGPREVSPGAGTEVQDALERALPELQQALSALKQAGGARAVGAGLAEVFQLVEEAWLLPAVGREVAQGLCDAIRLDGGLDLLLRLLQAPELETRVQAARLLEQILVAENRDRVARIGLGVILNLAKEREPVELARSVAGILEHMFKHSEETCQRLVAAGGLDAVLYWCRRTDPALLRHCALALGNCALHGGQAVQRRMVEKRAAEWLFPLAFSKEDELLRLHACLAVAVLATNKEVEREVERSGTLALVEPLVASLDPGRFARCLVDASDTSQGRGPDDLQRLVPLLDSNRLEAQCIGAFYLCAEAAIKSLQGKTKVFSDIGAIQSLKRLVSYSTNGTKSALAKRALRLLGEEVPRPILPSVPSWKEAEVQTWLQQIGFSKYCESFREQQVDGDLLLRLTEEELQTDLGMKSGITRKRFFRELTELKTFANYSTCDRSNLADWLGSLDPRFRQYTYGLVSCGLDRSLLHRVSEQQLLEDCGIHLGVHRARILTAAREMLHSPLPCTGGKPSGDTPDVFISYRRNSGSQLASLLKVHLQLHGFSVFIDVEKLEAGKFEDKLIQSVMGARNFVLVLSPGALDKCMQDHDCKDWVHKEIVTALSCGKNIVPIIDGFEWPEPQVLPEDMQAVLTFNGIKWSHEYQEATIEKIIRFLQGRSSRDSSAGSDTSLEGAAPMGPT
For `CN(C)C(=S)/N=c1\ssc(=S)n1Cc1ccco1`, the NAD/ADPR ratio was 3. Under `O=c1c2ccccc2ncn1-c1ccc(Cl)cc1` stands 3. For the molecule `Cc1ccc(-c2cssc2=S)cc1`, the NAD/ADPR ratio was 3. Then `Cc1ccc(S(=O)(=O)N(C)C)cc1[N+](=O)[O-]`, with 3; and `Cc1cc(NC(=O)c2ccccc2)nc(C)n1`, with 3; and `O=C1c2cccc(Oc3ccccc3)c2C(=O)c2cccc(Oc3ccccc3)c21`, with 3. With `CC1(C)CC(=O)C(CC(=O)c2ccccc2)=C(NN=C(N)N)C1`, the NAD/ADPR ratio was 3. Under `O=C(O)CCNC1CCCCC1` stands 3. Under `O=C(O)c1ccc(OCCOc2ccccc2)cc1` stands 3; under `Cc1ccc(/C=C2\CCOC2=O)cc1`, 3; under `S=c1nc[nH]c2c1cnn2-c1ccccc1`, 3.

Turning to `Cc1c(C(C)(C(=O)O)c2c(C)n(C)c3ccccc23)c2ccccc2n1C`, the NAD/ADPR ratio was 3.

`Cc1nc(-c2ccccc2)c(Cc2ccccc2O)c(=O)[nH]1`: the NAD/ADPR ratio was 3.

With `Nc1ccnn1-c1ccccc1`, the NAD/ADPR ratio was 3. For `N#Cc1cnn(-c2cccc(Cl)c2)c1-n1cccc1`, the NAD/ADPR ratio was 3.

`S=C1N(c2ccccc2)CN(C2CCCCC2)CN1c1ccccc1`: the NAD/ADPR ratio was 3. As to `CCCCOP(=O)(OCCCC)C1(C)CC(=O)CC(C)(C)C1` (stereo unspecified), the NAD/ADPR ratio was 3. Regarding `O=[N+]([O-])c1ccc(Sc2cccc[n+]2[O-])c2nonc12`, the NAD/ADPR ratio was 12.6 (active). In the case of `CCN1CCC(Nc2ccnc3cc(Cl)ccc23)CC1`, the NAD/ADPR ratio was 3. Then `CCOC(=O)c1ccc(NC(=O)Oc2cc(C)c(Cl)cc2C(C)C)cc1`, with 3.

As to `Cc1cccc(NC(=S)Nc2cccc(C)n2)n1`, the NAD/ADPR ratio is 3. Then `Cc1cccc(Nc2sc(C(=O)c3cc4cc(Cl)ccc4o3)c(N)c2C#N)c1`, with 3.

In the case of `NNC(=O)CNC(=O)Nc1n[nH]c(=S)s1`, the NAD/ADPR ratio is 3. Under `CC1(C)CC[C@]2(C(=O)n3ccnc3)CC[C@]3(C)[C@H](C(=O)C=C4[C@@]5(C)C=C(C#N)C(=O)C(C)(C)[C@@H]5CC[C@]43C)[C@@H]2C1` stands 6.5 (active). In the case of `O=C(O)CCC1(c2ccccc2)NC(=O)NC1=O` (stereo unspecified), the NAD/ADPR ratio is 3. With `COC(=O)c1cncc(C)c1`, the NAD/ADPR ratio was 3. Turning to `CC(NC(=O)c1ccc(Cl)c(Cl)c1)c1ccc(-c2ccccc2)cc1` (stereo unspecified), the NAD/ADPR ratio is 3. Take `O=C1C(=Nc2cccc(Cl)c2)CC(c2ccc(Cl)cc2)N1c1cccc(Cl)c1` (stereo unspecified): the NAD/ADPR ratio was 3. Then `Cc1nn(-c2ccccc2)c2c1C(c1ccc([N+](=O)[O-])cc1)C(C#N)=C(N)O2` (stereo unspecified), with 3; and `O=C(c1cccnc1)c1cc(-c2ccccn2)c(=O)n2ccccc12`, with 3; and `OC(c1cc(-c2ccc(Cl)cc2)nc2ccccc12)C1CCCCN1` (stereo unspecified), with 3.

Source of the values: PubChem BioAssay AID1508615 (Milbrandt Lab, Department of Genetics, Washington …, 2020).
